# Results filed as inconclusive are left out. Where a call stands in place of a potency, no number is given. Calls of active or inactive are those of the source. Calls follow the shape of the dose curve; as a rule, active = well fitted curve in the direction sought with a large enough effect in the repeat runs; inconclusive = weak or mixed curves; inactive = no such curve, though single readings can be large; an effect the other way counts as inactive or inconclusive.
# Assays:
# [1] = biological target: Cytochrome P450 2D6 (Homo sapiens) (UniProt P10635); experiment: Cytochrome P450 Family 2 Subfamily D Member 6 (CYP2D6) small molecule antagonists: luciferase reporter qHTS assay (AID 1671196); also: nearly all actives have a fitted effect of over 50% in size
# Chain of Cytochrome P450 2D6 (Homo sapiens) (P10635 whole entry, looked up): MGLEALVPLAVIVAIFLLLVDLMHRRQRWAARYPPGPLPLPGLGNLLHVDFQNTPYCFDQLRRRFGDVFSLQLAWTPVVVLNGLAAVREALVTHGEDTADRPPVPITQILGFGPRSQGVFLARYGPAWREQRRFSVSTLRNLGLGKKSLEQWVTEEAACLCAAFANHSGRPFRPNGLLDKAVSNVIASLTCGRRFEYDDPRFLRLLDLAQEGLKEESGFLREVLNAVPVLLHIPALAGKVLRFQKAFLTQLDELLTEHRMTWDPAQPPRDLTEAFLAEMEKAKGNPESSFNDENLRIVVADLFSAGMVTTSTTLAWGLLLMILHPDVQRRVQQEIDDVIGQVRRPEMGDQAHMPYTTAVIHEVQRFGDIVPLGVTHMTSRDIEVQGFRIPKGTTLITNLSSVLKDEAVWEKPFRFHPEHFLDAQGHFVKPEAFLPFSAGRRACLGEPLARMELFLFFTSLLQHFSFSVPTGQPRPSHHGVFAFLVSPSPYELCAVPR
# Outline: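 Quantitative HTS of Tox21 chemicals against CYP2D6 using a luminescent proluciferin substrate. After NADPH addition, 1 h room-temperature reaction; luminescence recorded 20 min post detection reagent.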
# [2] = biological target: Cytochrome P450 2C19 (Homo sapiens) (UniProt P33261); experiment: Cytochrome P450 Family 2 Subfamily C Member 19 (CYP2C19) small molecule antagonists: luciferase reporter qHTS assay (AID 1671197); also: nearly all actives have a fitted effect of over 65% in size
# Chain of Cytochrome P450 2C19 (Homo sapiens) (P33261 whole entry, looked up): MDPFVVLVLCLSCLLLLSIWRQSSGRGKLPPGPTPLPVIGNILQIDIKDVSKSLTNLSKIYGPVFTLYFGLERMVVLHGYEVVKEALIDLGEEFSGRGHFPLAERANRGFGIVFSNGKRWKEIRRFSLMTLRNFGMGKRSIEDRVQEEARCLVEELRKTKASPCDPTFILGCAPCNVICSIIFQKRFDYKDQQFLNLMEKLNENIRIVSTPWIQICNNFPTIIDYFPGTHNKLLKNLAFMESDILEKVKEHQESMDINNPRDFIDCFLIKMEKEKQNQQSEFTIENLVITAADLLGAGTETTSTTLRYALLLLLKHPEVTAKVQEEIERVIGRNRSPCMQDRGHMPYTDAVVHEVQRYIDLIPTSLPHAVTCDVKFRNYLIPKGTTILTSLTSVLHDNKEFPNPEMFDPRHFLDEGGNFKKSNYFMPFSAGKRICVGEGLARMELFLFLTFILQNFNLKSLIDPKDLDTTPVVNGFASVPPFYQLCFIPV
# Outline: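 Compounds were tested on CYP2C19 activity via proluciferin conversion to luciferin. The 37C, 1 h reaction followed NADPH addition; detection reagent stopped it.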
# [3] = biological target: Cytochrome P450 2C9 (Homo sapiens) (UniProt P11712); experiment: Cytochrome P450 Family 2 Subfamily C Member 9 (CYP2C9) small molecule antagonists: luciferase reporter qHTS assay (AID 1671198); also: nearly all actives have a fitted effect of over 50% in size
# Chain of Cytochrome P450 2C9 (Homo sapiens) (P11712 whole entry, looked up): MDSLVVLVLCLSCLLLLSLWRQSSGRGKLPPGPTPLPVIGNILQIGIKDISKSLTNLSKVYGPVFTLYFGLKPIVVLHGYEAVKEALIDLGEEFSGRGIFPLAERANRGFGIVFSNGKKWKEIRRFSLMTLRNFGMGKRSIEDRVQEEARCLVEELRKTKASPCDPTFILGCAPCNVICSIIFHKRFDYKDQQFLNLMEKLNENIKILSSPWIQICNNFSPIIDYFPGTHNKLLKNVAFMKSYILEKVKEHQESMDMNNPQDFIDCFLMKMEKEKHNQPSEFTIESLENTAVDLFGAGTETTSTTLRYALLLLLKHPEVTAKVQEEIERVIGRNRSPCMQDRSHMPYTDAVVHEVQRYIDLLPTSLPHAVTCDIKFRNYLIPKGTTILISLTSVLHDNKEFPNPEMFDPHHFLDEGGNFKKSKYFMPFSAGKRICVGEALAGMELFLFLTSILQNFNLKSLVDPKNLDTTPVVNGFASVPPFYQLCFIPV
# Outline: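 P450-Glo proluciferin substrate with CYP2C9 enzyme; 10 min RT preincubation, then NADPH regeneration 1 h at 37C; luciferin detection reagent 20 min RT, luminescence in relative luminescence units.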
# [4] = biological target: Cytochrome P450 1A2 (Homo sapiens) (UniProt P05177); experiment: Cytochrome P450 Family 1 Subfamily A Member 2 (CYP1A2) small molecule antagonists: luciferase reporter qHTS assay (AID 1671199); also: nearly all actives have a fitted effect of over 50% in size
# Chain of Cytochrome P450 1A2 (Homo sapiens) (P05177 whole entry, looked up): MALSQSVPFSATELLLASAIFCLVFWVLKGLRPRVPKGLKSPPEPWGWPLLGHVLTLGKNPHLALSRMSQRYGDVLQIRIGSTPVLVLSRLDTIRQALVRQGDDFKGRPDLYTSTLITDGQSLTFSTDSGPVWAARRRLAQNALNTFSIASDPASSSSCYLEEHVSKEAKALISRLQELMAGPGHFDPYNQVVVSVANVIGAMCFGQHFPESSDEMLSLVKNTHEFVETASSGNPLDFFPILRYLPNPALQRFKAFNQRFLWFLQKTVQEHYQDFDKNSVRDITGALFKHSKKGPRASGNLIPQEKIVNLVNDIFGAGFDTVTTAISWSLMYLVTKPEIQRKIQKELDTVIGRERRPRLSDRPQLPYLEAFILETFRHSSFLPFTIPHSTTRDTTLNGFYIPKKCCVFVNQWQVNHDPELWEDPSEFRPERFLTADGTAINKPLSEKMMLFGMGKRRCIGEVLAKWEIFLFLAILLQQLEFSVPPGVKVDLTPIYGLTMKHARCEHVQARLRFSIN
# Outline: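 Quantitative high-throughput format using the P450-Glo CYP1A2 system. Reaction initiated by NADPH regeneration solution, 1 h at room temperature, then stopped with detection reagent; luminescence measured 20 min later.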
# [5] = biological target: Voltage-gated inwardly rectifying potassium channel KCNH2 (Homo sapiens) (UniProt Q12809); experiment: Human Ether-a-go-go-Related Gene (hERG) channel small molecule antagonists: fluorescence cell-based qHTS assay (AID 1671200); also: nearly all actives have a fitted effect of over 50% in size
# Chain of Voltage-gated inwardly rectifying potassium channel KCNH2 (Homo sapiens) (Q12809 whole entry, looked up): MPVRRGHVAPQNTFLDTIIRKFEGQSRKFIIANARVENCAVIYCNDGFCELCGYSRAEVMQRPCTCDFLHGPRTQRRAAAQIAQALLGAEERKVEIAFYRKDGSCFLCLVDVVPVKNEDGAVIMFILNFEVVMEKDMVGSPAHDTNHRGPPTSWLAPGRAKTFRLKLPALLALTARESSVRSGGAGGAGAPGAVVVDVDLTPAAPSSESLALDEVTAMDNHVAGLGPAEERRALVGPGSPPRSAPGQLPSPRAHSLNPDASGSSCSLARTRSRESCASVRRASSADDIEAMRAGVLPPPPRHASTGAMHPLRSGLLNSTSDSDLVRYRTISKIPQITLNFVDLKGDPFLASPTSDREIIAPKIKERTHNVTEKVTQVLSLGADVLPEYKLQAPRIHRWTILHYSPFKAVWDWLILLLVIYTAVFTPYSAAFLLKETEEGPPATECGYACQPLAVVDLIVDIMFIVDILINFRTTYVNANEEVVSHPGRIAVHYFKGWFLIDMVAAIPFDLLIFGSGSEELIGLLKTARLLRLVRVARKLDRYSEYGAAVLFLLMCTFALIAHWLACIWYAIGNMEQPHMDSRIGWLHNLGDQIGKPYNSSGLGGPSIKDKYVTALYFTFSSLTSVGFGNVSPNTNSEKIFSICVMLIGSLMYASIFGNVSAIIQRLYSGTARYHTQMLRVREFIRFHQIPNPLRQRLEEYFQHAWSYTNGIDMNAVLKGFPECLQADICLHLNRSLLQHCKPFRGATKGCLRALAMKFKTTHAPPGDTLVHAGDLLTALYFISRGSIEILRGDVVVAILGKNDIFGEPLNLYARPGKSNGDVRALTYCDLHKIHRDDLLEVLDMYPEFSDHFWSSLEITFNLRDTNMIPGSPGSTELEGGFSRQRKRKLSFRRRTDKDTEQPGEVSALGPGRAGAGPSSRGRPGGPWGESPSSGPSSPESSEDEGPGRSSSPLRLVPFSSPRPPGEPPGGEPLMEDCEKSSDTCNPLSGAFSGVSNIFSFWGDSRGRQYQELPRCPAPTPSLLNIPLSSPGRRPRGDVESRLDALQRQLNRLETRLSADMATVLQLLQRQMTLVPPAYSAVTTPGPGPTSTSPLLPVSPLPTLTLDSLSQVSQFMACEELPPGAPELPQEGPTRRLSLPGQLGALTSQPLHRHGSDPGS
# Outline: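 Cell line hERG-U2OS; dye FluxOR II, 1 h RT dark; Tl+ stimulus; ex 480/em 540 nm, read each second for 2 min.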
# [6] = biological target: Cytochrome P450 3A4 (Homo sapiens) (UniProt P08684); experiment: Cytochrome P450 Family 3 Subfamily A Member 4 (CYP3A4) small molecule antagonists: luciferase reporter qHTS assay (AID 1671201); also: nearly all actives have a fitted effect of over 50% in size
# Chain of Cytochrome P450 3A4 (Homo sapiens) (P08684 whole entry, looked up): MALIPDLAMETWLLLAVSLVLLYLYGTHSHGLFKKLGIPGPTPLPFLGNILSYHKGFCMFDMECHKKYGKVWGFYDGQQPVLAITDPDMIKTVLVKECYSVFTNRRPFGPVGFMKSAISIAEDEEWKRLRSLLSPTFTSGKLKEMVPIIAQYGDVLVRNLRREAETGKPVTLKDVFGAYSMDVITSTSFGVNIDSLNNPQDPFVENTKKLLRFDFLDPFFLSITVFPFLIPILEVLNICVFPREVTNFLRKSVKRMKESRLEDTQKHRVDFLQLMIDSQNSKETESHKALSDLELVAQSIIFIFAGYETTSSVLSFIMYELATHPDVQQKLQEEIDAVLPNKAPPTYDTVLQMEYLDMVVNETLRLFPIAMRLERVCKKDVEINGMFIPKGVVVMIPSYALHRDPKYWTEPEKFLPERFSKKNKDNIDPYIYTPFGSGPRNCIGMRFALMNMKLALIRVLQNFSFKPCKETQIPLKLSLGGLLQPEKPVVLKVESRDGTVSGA
# Outline: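 Room-temperature assay throughout: 10 min compound–enzyme/substrate preincubation, 1 h reaction after NADPH regeneration solution, 20 min detection. Luciferin formed from proluciferin substrate is quantified by luminescence.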
# Potency is read from the fitted curve at half-maximal effect.
Compound,Potency [1],Potency [2],Potency [3],Potency [4],Potency [5],Potency [6]
Cc1cc2c(OCC(CNC(C)(C)C)OC(=O)c3ccccc3)cccc2[nH]1 (configuration not stated),0.692 µM (active),38.9 µM (active),7.76 µM (active),inactive,,
O=c1cc(-c2ccccc2)oc2ccc3ccccc3c12,5.64 µM (active),3.56 µM (active),3.17 µM (active),5.64 µM (active),inactive,
O=[N+]([O-])c1ccc(O/N=C/c2cc(Br)c(O)c(Br)c2)c([N+](=O)[O-])c1,inactive,79.3 µM (active),9.98 µM (active),inactive,inactive,inactive
C=CCc1ccccc1OCC(O)CNC(C)C (configuration not stated),5.49 µM (active),inactive,inactive,12.3 µM (active),inactive,inactive
Oc1c(I)cc(I)c2cccnc12,inactive,inactive,inactive,inactive,inactive,inactive
NCCNCCO,28.6 µM (active),inactive,inactive,inactive,inactive,
OCCOCC#CCOCCO,inactive,inactive,inactive,inactive,inactive,
CC(C)Nc1cccnc1N1CCN(C(=O)c2cc3cc(NS(C)(=O)=O)ccc3[nH]2)CC1,5.49 µM (active),9.77 µM (active),2.75 µM (active),inactive,9.52 µM (active),
C[C@@H](O)[C@H]1C(=O)N2C(C(=O)O)=C([C@H]3CCCO3)S[C@H]12,inactive,inactive,inactive,inactive,inactive,inactive
O=c1[nH]c2ccc(Cl)cc2o1,inactive,79.6 µM (active),inactive,10 µM (active),inactive,
CCOC(=O)c1ccc(O)c(O)c1,inactive,inactive,inactive,27.5 µM (active),inactive,
CCCCCCCCCCCCCCN(CCO)CCO,7.96 µM (active),79.6 µM (active),31.7 µM (active),17.8 µM (active),,
CCCCC(CC)COP(=O)(O)O (configuration not stated),inactive,40.6 µM (active),40.6 µM (active),inactive,inactive,inactive
CC1(C)[C@H](C(=O)O)N2C(=O)C[C@H]2S1(=O)=O,inactive,30.9 µM (active),inactive,inactive,inactive,
CCOC(=O)c1ccc(C#Cc2ccc3c(c2)C(C)(C)CCS3)nc1,inactive,inactive,inactive,,,
C[C@@H](O[C@H]1OCCN(Cc2n[nH]c(=O)[nH]2)[C@H]1c1ccc(F)cc1)c1cc(C(F)(F)F)cc(C(F)(F)F)c1,19.5 µM (active),15.5 µM (active),13.8 µM (active),inactive,8.49 µM (active),
O=C(/C=C/c1ccccc1)OCCc1ccccc1,inactive,20 µM (active),25.2 µM (active),6.33 µM (active),49 µM (active),inactive
COc1cc(C(=O)NCCCCCC(=O)O)cc(OC)c1OC,inactive,inactive,inactive,inactive,inactive,inactive
O=C1NCCN1CCO,inactive,inactive,inactive,inactive,inactive,
C=COCC(C)C,inactive,inactive,inactive,inactive,inactive,inactive

Compound,Potency [1],Potency [2],Potency [3],Potency [4],Potency [5],Potency [6]
CC(=O)NC1(c2cccc(F)c2)CCN(CC[C@@]2(c3ccc(Cl)c(Cl)c3)CN(c3ccccc3)C(=O)CO2)CC1,28.3 µM (active),6.34 µM (active),8.96 µM (active),inactive,13.8 µM (active),
O=C(O)c1cccc(-c2noc(-c3ccccc3F)n2)c1,3.47 µM (active),0.776 µM (active),2.45 µM (active),4.56 µM (active),inactive,
COc1cc(C(=O)NC2CCN(C)CC2)ccc1Nc1ncc2c(n1)N(C1CCCC1)CC(F)(F)C(=O)N2C,inactive,51.7 µM (active),29.1 µM (active),inactive,inactive,
CN1CCCN=C1COC(=O)C(O)(c1ccccc1)C1CCCCC1 (configuration not stated),0.617 µM (active),inactive,inactive,inactive,4.77 µM (active),
O=C(Nc1cccc2c(=O)cc(-c3nn[nH]n3)oc12)c1ccc(OCCCCc2ccccc2)cc1,inactive,inactive,7.76 µM (active),inactive,inactive,
CC(C)(C)CC(=O)OCC(=O)[C@@]1(O)CC[C@H]2[C@@H]3CCC4=CC(=O)C=C[C@]4(C)[C@H]3[C@@H](O)C[C@@]21C,38.9 µM (active),9.77 µM (active),15.5 µM (active),inactive,inactive,
COC(=O)C1=C(C)NC(C)=C(C(=O)O[C@@H]2CCCN(Cc3ccccc3)C2)[C@@H]1c1cccc([N+](=O)[O-])c1,15.5 µM (active),4.9 µM (active),0.871 µM (active),,,
CN1CCCC(n2nc(Cc3ccc(Cl)cc3)c3ccccc3c2=O)CC1 (configuration not stated),1.1 µM (active),,,,,
NC1[C@H]2CN(c3nc4c(cc3F)c(=O)c(C(=O)O)cn4-c3ccc(F)cc3F)C[C@@H]12 (some centres not stated),inactive,inactive,inactive,inactive,inactive,
CC(=O)Nc1cc(S(=O)(=O)O)cc2cc(S(=O)(=O)O)c(N=Nc3ccccc3)c(O)c12,35.6 µM (active),39.9 µM (active),35.6 µM (active),31.7 µM (active),inactive,
CCCCN(CCN(CCCC)C(=O)N1CCOCC1)C(=O)N1CCOCC1,inactive,inactive,inactive,inactive,inactive,
O=C(O)CCC(=O)C(=O)O,71 µM (active),inactive,inactive,inactive,inactive,
CC(CC1c2ccccc2CCc2ccccc21)CN(C)C (configuration not stated),0.977 µM (active),8.71 µM (active),inactive,inactive,,
COc1ccccc1NC(=O)c1cc2ccccc2cc1O,inactive,11.2 µM (active),22.4 µM (active),1.78 µM (active),inactive,28.3 µM (active)
CC(=O)OCC(=O)NCCCOc1cccc(CN2CCCCC2)c1,15.5 µM (active),inactive,inactive,inactive,inactive,inactive
O[C@@H]1CO[C@H]2[C@@H]1OC[C@@H]2O,inactive,inactive,inactive,inactive,inactive,inactive
O=C(Cn1ccnc1[N+](=O)[O-])NCCO,inactive,inactive,inactive,inactive,inactive,inactive
O=C(CCCN1CC=C(n2c(=O)[nH]c3ccccc32)CC1)c1ccc(F)cc1,2.45 µM (active),inactive,inactive,inactive,,
COc1ccc(OC(=O)N(CC(=O)O)Cc2ccc(OCCc3nc(-c4ccccc4)oc3C)cc2)cc1,inactive,inactive,13.8 µM (active),17.4 µM (active),inactive,inactive
Clc1ccc(Nc2nnc(Cc3ccncc3)c3ccccc23)cc1,17.4 µM (active),2.19 µM (active),1.55 µM (active),,inactive,

Compound,Potency [1],Potency [2],Potency [3],Potency [4],Potency [5],Potency [6]
CC(CO)CO,inactive,inactive,inactive,inactive,inactive,inactive
CCCCCCCC/C=C\CCCCCCCCCCCC(=O)O,inactive,inactive,inactive,inactive,inactive,inactive
Cc1ccc(OC(=O)c2ccccc2O)cc1,inactive,inactive,35.6 µM (active),35.6 µM (active),,inactive
C/C=C\C/C=C/CCCCCCCCOC(C)=O,39.9 µM (active),15.9 µM (active),12.6 µM (active),31.7 µM (active),,15.9 µM (active)
CC(C)=CC(=O)C=C(C)C,inactive,39.7 µM (active),inactive,28.1 µM (active),inactive,inactive
COc1ccccc1N1CCN(CCCCNC(=O)c2ccc(-c3ccc(C(C)=O)cc3)cc2)CC1,2.19 µM (active),inactive,inactive,inactive,3.79 µM (active),inactive
CCOC(=O)c1ccccc1C(=C1C=C(Br)C(=O)C(Br)=C1)c1cc(Br)c(O)c(Br)c1,inactive,inactive,23.7 µM (active),,inactive,
C[C@@H]1CN(CCCn2c3ccccc3c3ccccc32)C[C@H](C)N1,0.389 µM (active),inactive,inactive,,6.01 µM (active),
C[C@]1(Cn2ccnn2)[C@H](C(=O)O)N2C(=O)C[C@H]2S1(=O)=O,inactive,inactive,inactive,inactive,inactive,inactive
Cc1ccc(CO)cc1,inactive,inactive,inactive,32.1 µM (active),inactive,inactive
O=C1c2ccccc2C(=O)C1c1ccc(Br)cc1,inactive,1.55 µM (active),3.47 µM (active),,inactive,
CC(C)(C)C(=O)C(=O)O,inactive,inactive,inactive,inactive,inactive,inactive
C=C(C)[C@@H]1CCC2=CCC[C@@H](C)[C@]2(C)C1,inactive,11.2 µM (active),63.3 µM (active),inactive,inactive,71 µM (active)
CC[C@]1(O)C[C@H]2CN(CCc3c([nH]c4ccccc34)[C@@](C(=O)OC)(c3cc4c(cc3OC)N(C=O)[C@H]3[C@@](O)(C(=O)OC)[C@H](OC(C)=O)[C@]5(CC)C=CCN6CC[C@]43[C@@H]65)C2)C1,inactive,inactive,inactive,inactive,inactive,12.3 µM (active)
CN1CCCC(CC2c3ccccc3Sc3ccccc32)C1 (configuration not stated),0.389 µM (active),7.76 µM (active),inactive,inactive,4.77 µM (active),inactive
CCCCCCCCC(CCCCCC)C(=O)O (configuration not stated),inactive,35.6 µM (active),25.2 µM (active),inactive,inactive,inactive
Oc1ccc(Cl)c2cccnc12,inactive,inactive,inactive,inactive,inactive,inactive
Cc1cccc(O)c1N,45.3 µM (active),40.3 µM (active),32 µM (active),,inactive,
Cc1ccc(C(C)(C)O)cc1,inactive,inactive,inactive,,inactive,

# Reference: PubChem BioAssay (Tox21)
